# Measured values from PubChem BioAssay AID488969 (Vanderbilt High Throughput Screening Facility, 2010).
# Over roughly 110,000 compounds, “z-score” has its median near -0.1; the highest 2% begin near 2. Only a selection was taken, and the highest values are over-represented in it overall. Activity calls are given as the source filed them.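 Rule for the calls: active = z-score in the third read window above 3 or below -3; inactive = the rest.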
# Molecular target: Metabotropic glutamate receptor 8 (Rattus norvegicus) (UniProt P70579)
# Sequence (P70579 whole entry, looked up): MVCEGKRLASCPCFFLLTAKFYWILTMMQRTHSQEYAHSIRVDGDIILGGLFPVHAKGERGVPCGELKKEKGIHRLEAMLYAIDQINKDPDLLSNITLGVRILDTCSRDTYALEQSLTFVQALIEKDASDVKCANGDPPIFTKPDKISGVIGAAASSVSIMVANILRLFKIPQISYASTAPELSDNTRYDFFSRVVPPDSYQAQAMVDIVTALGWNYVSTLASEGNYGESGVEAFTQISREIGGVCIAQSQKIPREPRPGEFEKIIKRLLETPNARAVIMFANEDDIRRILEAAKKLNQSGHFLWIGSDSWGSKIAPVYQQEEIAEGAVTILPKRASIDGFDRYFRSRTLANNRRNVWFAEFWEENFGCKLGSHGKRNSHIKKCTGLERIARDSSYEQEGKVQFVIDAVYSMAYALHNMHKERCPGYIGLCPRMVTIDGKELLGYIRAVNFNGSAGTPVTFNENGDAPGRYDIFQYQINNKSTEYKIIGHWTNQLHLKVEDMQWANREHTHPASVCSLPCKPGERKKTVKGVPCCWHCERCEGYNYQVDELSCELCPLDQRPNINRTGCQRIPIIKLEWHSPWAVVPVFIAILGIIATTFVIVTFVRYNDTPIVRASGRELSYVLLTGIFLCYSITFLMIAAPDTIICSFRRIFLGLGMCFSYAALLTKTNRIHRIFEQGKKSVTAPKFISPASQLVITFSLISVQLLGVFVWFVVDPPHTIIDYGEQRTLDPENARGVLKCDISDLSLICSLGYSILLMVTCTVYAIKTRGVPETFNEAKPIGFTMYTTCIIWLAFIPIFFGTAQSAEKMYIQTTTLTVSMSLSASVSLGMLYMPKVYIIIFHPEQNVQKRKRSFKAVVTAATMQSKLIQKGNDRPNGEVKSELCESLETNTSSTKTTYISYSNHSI
# Experiment: rat mGluR8 modulators via GIRK flux, primary screen, cell-based, thallium flux, HTS (AID 488969)
# Details: HEK293 rat mGluR8, GIRK (G protein-gated inwardly rectifying potassium channel) thallium flux, FluoZin2; at 10 µM; stronger effect = higher value; submaximal glutamate (EC20) added with thallium
row,Compound,z-score
1,Cc1cc(NC(=O)c2ccc(N3C(=O)CCC3=O)cc2)no1,0.412
2,COc1ccccc1N1CCN(C(CNC(=O)c2ccco2)c2cccnc2)CC1 (stereo unspecified),1.2
3,COCCNC(=O)c1onc(CSc2ccc(C)c(C)c2)c1C(=O)O,-0.0285
4,COc1ccc(NC(=O)N2CC(C)OC(C)C2)cc1OC (stereo unspecified),-0.307
5,Cc1ccc(C)c(NC(=O)c2cc(-c3ccccc3)nn2-c2ccccc2)c1,2.08
6,O=C(CCC(=O)OCC(=O)c1ccc(-c2ccccc2)cc1)Nc1cccc2cccnc12,-0.0975
7,CCOC(=O)Cc1csc(NC(=S)NC(=O)c2ccccc2Br)n1,7.57 (active)
8,N#CCSc1nnc(-c2ccccc2O)n1Cc1ccccc1,-0.264
9,COc1cc(NC(=O)CS(=O)(=O)c2ccccc2)cc(OC)c1OC,1.2
10,N#Cc1ccccc1CSc1ccc(-c2nc3ccccc3[nH]2)cn1,-0.154
11,Cn1c(C(C(=O)NCC2CCCO2)N(C(=O)Cn2nnc3ccccc32)C2CCCCC2)nc2ccccc21 (stereo unspecified),-0.0111
12,COc1cc2c(cc1Cl)/C(=C\CCN(C)C)c1ccccc1S2,-0.852
13,c1ccc2nc3c(cc2c1)CCCCCC3,-0.0331
14,O=C(N/N=C/c1ccc2cccc(OCc3ccccc3)c2n1)c1ccc(Cl)cc1,0.327
15,O=[N+]([O-])c1ccc2c(c1)C(N1CCOCC1)/C(=C/COc1ccc3ccccc3c1Br)O2 (stereo unspecified),-0.0823
16,c1ccc(-n2c(SCc3nc(-c4cccs4)no3)nnc2-c2ccco2)cc1,-1.55
17,COc1ccc(NC(=O)C(NC(=O)CC2NC(=O)NC2=O)c2ccccc2)cc1 (stereo unspecified),0.0457
18,CC1=C(Sc2ccccn2)C(=O)NC(C)(C)C1,0.338
19,Cc1ccc(CNC(=O)c2ccccc2NS(C)(=O)=O)cc1,-0.309

row,Compound,z-score
1,Cc1cc(C)n(-c2ccc(C(=O)OCC(=O)Nc3ccc(S(=O)(=O)N4CCCCC4)cc3)cc2)n1,-0.00692
2,CCOc1ccccc1Nc1nnc(Cc2ccccc2Cl)c(=O)[nH]1,12.8 (active)
3,Cc1nn(C)c(C)c1CNC(=O)c1nn2c(c1Cl)NC(c1cccs1)CC2C(F)(F)F (stereo unspecified),-0.0188
4,COc1ccc(C(=O)Nc2ccc(Oc3ncnc4sc(-c5ccccc5)cc34)cc2)cc1OC,4.83 (active)
5,O=C(CCn1nc(-c2ccccc2)c2ccccc2c1=O)NCC1CCCO1 (stereo unspecified),-0.116
6,O=C(NC(=S)Nc1ccccc1)c1csnn1,12.4 (active)
7,CCOC(=O)c1cnc(SCC(=O)Nc2nc(C)c(C)s2)nc1N,3.65 (active)
8,O=C(CN1CCOCC1)Nc1ccc(C2CCCCC2)cc1,2.23
9,CCOC(=O)c1sc(C)c(C(=O)NC2CCCCC2)c1N,3.33 (active)
10,CC(C)[C@H](NC(=O)c1ccccc1)C(=O)OCC(=O)N1CCCc2ccccc21,0.0154
11,COC(=O)c1sccc1NC(=O)c1c(C)cc(=O)oc1C,-0.28
12,O=[N+]([O-])c1cc(/C=N/N2CCN(C3c4ccccc4-c4ccccc43)CC2)ccc1Cl,0.148
13,Cc1ccc(C(=O)CCC(=O)Nc2cccnc2)cc1C,-0.25
14,O=C(C1CCC(CNS(=O)(=O)c2cccc3cccnc23)CC1)N1CCc2ccccc21 (stereo unspecified),-0.0229
15,CC(=O)NC(CC(=O)NC1CCCCCC1)c1ccccc1 (stereo unspecified),0.55
16,Clc1ccc(/C=N/Nc2nc(Cl)nc3ccccc23)cc1,2.24
17,O=C(COC(=O)CCc1nc2ccccc2s1)Nc1ncc(Cl)cc1Cl,-0.33
18,CCOC(=O)C1CCCN(C(=O)c2cccs2)C1 (stereo unspecified),-0.161
19,Cc1nc(NC2=NCN(CC3CCCO3)CN2)nc2ccccc12 (stereo unspecified),0.234

row,Compound,z-score
1,O=C(NC(=S)N1CCN(c2ccc([N+](=O)[O-])cc2Cl)CC1)c1ccco1,1.05
2,Cc1sc(-n2c(C)cc(/C=C3\SC(=S)NC3=O)c2C)c(C#N)c1C,2.26
3,COc1cc(C(=O)Nc2nnc(C)s2)cc(OC)c1OC,0.381
4,Cc1ccc(N(C(C)C(=O)Nc2ccc(S(=O)(=O)N3CCOCC3)cc2)S(C)(=O)=O)cc1 (stereo unspecified),0.137
5,COc1ccc(C2NC(=O)c3n[nH]c(C)c32)c(OC)c1 (stereo unspecified),0.447
6,Cc1ccc(S(=O)(=O)N2CCN(c3ccc(C(F)(F)F)cc3[N+](=O)[O-])CC2)cc1,-0.0811
7,CCc1ccc(NC(=O)COn2nnc3ccc(S(=O)(=O)N(C)C)cc32)cc1,-0.27
8,Cc1cccc(C)c1NC1=NC(=S)N(c2ccc(N(C)C)cc2)C1(C)C,1.87
9,COC(=O)COn1c(SC(C)C)nc2ccccc2c1=O,2.57
10,S=c1[nH]nc(Cc2sc(-c3ccccc3)nc2-c2ccccc2)o1,0.186
11,COc1ccc(CNC(=O)CSCc2ccccc2Cl)cc1,4.96 (active)
12,CCNc1nc(NCC)n2c(SC(C(=O)Nc3cc(C)ccc3OC)c3ccccc3)nnc2n1 (stereo unspecified),-0.463
13,CCSc1nc2[nH]ncc2c(=O)[nH]1,-0.145
14,COC(=O)c1cc(NC(=O)C23CCC(C)(C(=O)O2)C3(C)C)cc(C(=O)OC)c1 (stereo unspecified),0.577
15,N/C(=N\OC(=O)Cc1cccc2ccccc12)c1ccccn1,0.135
16,CCc1ccc(-c2nc(CN3CCC(C(=O)N4CCN(c5ccccc5)CC4)CC3)c(C)o2)cc1,2.2
17,CCOC(=O)N1CCN(C(=O)c2ccc3c(=O)n(Cc4ccc(Cl)cc4)c(=S)[nH]c3c2)CC1,0.798
18,O=C(Nc1ccccc1)N1CCCc2ccccc21,-0.0768
